Consider 47 compounds from PubChem BioAssay.

The structures appear in SMILES notation. Several values for one entry are separate records, joined by “and”; a condition that tells them apart may be missing. Equal values may be shown once. Activity calls are given as the source filed them. Unless noted, no stated cut-off is given here; in the data, active means nuclear beta-catenin stimulation mostly above about 4.2% (no sharp cut-off); inactive means mostly below about 10%.

Test [1] can be described thus: stimulators of nuclear beta-catenin in C2C12, primary screen, imaging, WNT3A-conditioned medium, mouse C2C12, NPC library (AID 1117326). The settings on record: stronger effect = higher value.
A short description of test [2]: liver-stage malaria parasite growth inhibition, primary screen, cell-based, HepG2, luciferase luminescence, HepG2 viability (AID 624349; in the data active means parasite load remaining mostly below about 12%, no sharp cut-off; inactive means mostly above about 10%;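 further: 100% = mean of DMSO negative control wells on the same plate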). The settings on record: P. berghei liver stage in HepG2, luciferase luminescence, concentration not given here; parasite load remaining: stronger effect = lower value; viability: measured here: HepG2 viability without parasites.

On to `CC1=CC(=O)c2ccccc2C1=O`, for which the nuclear beta-catenin stimulation was 25% (inactive) in test [1] (at 10 µM) and 0.1% in test [1] (stimulation, at 2 µM).

As to `NC(=O)N/N=C/c1ccc([N+](=O)[O-])o1`, the nuclear beta-catenin stimulation in test [1] (at 10 µM) was 7.6% (inactive); in test [1] (stimulation, at 2 µM), 2%.

Turning to `CCCCOc1cc(C(=O)NCCN(CC)CC)c2ccccc2n1`, the nuclear beta-catenin stimulation in test [1] (at 10 µM) was 5.7% (inactive); in test [1] (stimulation, at 2 µM), 1.8%.

As to `Oc1cc(O)c2c(c1)O[C@H](c1ccc(O)c(O)c1)[C@H](O)C2`, the nuclear beta-catenin stimulation in test [1] (at 10 µM) was -1.4% (inactive); in test [1] (stimulation, at 2 µM), 1.2%.

Regarding `CCN(CCCCOC(=O)c1ccc(OC)c(OC)c1)C(C)Cc1ccc(OC)cc1` (configuration not stated), the nuclear beta-catenin stimulation is 0.6% (inactive) in test [1] (at 10 µM) and 0.5% in test [1] (stimulation, at 2 µM).

`CCN(CC)CCNc1ccc(CO)c2sc3ccccc3c(=O)c12`: the nuclear beta-catenin stimulation in test [1] (at 10 µM) was 63.7% (active); in test [1] (stimulation, at 2 µM), 1.8%.

For `O=C1O[C@H](CO)[C@@H](O)[C@H](O)[C@H]1O`, the nuclear beta-catenin stimulation in test [1] (at 10 µM) was -1.1% (inactive); in test [1] (stimulation, at 2 µM), 1%.

`CCN(CCCc1ccccc1)CCCc1ccccc1`: the nuclear beta-catenin stimulation in test [1] (at 10 µM) is 1% (inactive); in test [1] (stimulation, at 2 µM), 4.5%.

Regarding `CN1CCN(C(c2ccccc2)c2ccccc2)CC1`, the nuclear beta-catenin stimulation in test [1] (at 10 µM) is -2.3% (inactive); in test [1] (stimulation, at 2 µM) it was -0.3%.

Take `Cc1ccc2c(Cl)cc(Cl)c(O)c2n1`: the nuclear beta-catenin stimulation in test [1] (at 10 µM) was 0.6% (inactive); in test [1] (stimulation, at 2 µM) it was -1%.

As to `N=C(N)N`, the nuclear beta-catenin stimulation in test [1] (at 10 µM) was -1.9% (inactive); in test [1] (stimulation, at 2 µM) it was 0.6%.

As to `C[n+]1c2cc(N)ccc2cc2ccc(N)cc21` (tested in a mixture with another compound), the nuclear beta-catenin stimulation in test [1] (at 10 µM) was 123% (active); in test [1] (stimulation, at 2 µM) it was 8%.

For the compound `NC(=O)NC1NC(=O)NC1=O` (configuration not stated), the nuclear beta-catenin stimulation in test [1] (at 10 µM) is -0.1% (inactive); in test [1] (stimulation, at 2 µM), 1.1%.

Regarding `CC(=O)Oc1ccc(C(c2ccc(OC(C)=O)cc2)c2ccccn2)cc1`, the nuclear beta-catenin stimulation was -0.9% (inactive) in test [1] (at 10 µM) and -2.7% in test [1] (stimulation, at 2 µM).

For the compound `CN1C(C(=O)Nc2ccccn2)=C(O)c2sccc2S1(=O)=O`, the nuclear beta-catenin stimulation is 0.8% (inactive) in test [1] (at 10 µM) and 1% in test [1] (stimulation, at 2 µM).

Take `CCCCCCCCCCCCCCCCCCOCC(O)CO` (configuration not stated): the nuclear beta-catenin stimulation in test [1] (at 10 µM) is 3.8% (inactive); in test [1] (stimulation, at 2 µM), 2.8%.

Consider `O=C1c2ccccc2C(=O)C1c1ccccc1`, for which the nuclear beta-catenin stimulation was 0.3% (inactive) in test [1] (at 10 µM) and 0.6% in test [1] (stimulation, at 2 µM).

For the compound `C#CCN[C@@H]1CCc2ccccc21`, the nuclear beta-catenin stimulation in test [1] (at 10 µM) was 0.9% (inactive); in test [1] (stimulation, at 2 µM), 1.4%.

On to `CN1CCOC(c2ccccc2)c2ccccc2C1` (configuration not stated), for which the nuclear beta-catenin stimulation is -0.7% (inactive) in test [1] (at 10 µM) and -1.3% in test [1] (stimulation, at 2 µM).

As to `COc1ccc2c(c1)c(CC(=O)OCC(=O)O)c(C)n2C(=O)c1ccc(Cl)cc1`, the nuclear beta-catenin stimulation in test [1] (at 10 µM) was 1.8% (inactive); in test [1] (stimulation, at 2 µM) it was 0.4%.

Take `CN1CCN(c2cc3c(cc2F)c(=O)c(C(=O)O)cn3-c2ccc(F)cc2)CC1`: the nuclear beta-catenin stimulation in test [1] (at 10 µM) was 0.8% (inactive); in test [1] (stimulation, at 2 µM), 0.3%.

As for `Cn1c(=O)c2c(ncn2CC(O)CO)n(C)c1=O` (configuration not stated), the nuclear beta-catenin stimulation is -0.1% (inactive) in test [1] (at 10 µM) and 0.8% in test [1] (stimulation, at 2 µM).

On to `COCCCOc1cc(C[C@@H](C[C@H](N)[C@@H](O)C[C@H](C(=O)NCC(C)(C)C(N)=O)C(C)C)C(C)C)ccc1OC`, for which the nuclear beta-catenin stimulation in test [1] (at 10 µM) was -0.6% (inactive); in test [1] (stimulation, at 2 µM), 2.2%.

Turning to `Cc1ccc(C(C)C)cc2c(C)ccc1-2`, the nuclear beta-catenin stimulation was -1.2% (inactive) in test [1] (at 10 µM) and 0.2% in test [1] (stimulation, at 2 µM).

As for `COc1cc(C(=O)NCc2ccc(OCCN(C)C)cc2)cc(OC)c1OC`, the nuclear beta-catenin stimulation in test [1] (at 10 µM) was 9.2% (inactive); in test [1] (stimulation, at 2 µM), 5.8%.

Take `Cc1c[nH]c2ccccc12`: the nuclear beta-catenin stimulation in test [1] (at 10 µM) is 2% (inactive); in test [1] (stimulation, at 2 µM), 0.3%.

Take `CC1(C)O[C@H]2CC(=O)OC[C@]23[C@H]2CC[C@@]4(C)[C@H](c5ccoc5)OC(=O)[C@H]5O[C@]54[C@]2(C)C(=O)C[C@@H]13`: the nuclear beta-catenin stimulation is -0.3% (inactive) in test [1] (at 10 µM) and 0.6% in test [1] (stimulation, at 2 µM).

On to `c1ccc(CN(CC2=NCCN2)c2ccccc2)cc1`, for which the nuclear beta-catenin stimulation in test [1] (at 10 µM) is 3.4% (inactive); in test [1] (stimulation, at 2 µM), 2.4%.

In the case of `CC(=O)OCC(=O)[C@H]1CC[C@H]2[C@@H]3CCC4=CC(=O)CC[C@]4(C)[C@H]3CC[C@]12C`, the nuclear beta-catenin stimulation in test [1] (at 10 µM) was -1.4% (inactive); in test [1] (stimulation, at 2 µM), -0.5%.

Take `NC(CS)C(=O)O` (configuration not stated): the nuclear beta-catenin stimulation in test [1] (at 10 µM) was -0.1% (inactive); in test [1] (stimulation, at 2 µM), 0.4%.

`CC(=O)Oc1cccc2c1C(=O)c1c(OC(C)=O)cc(C(=O)O)cc1C2=O`: the nuclear beta-catenin stimulation in test [1] (at 10 µM) is 3.2% (inactive); in test [1] (stimulation, at 2 µM) it was 3.4%.

For the compound `COc1ccccc1OCC(O)CO` (configuration not stated), the nuclear beta-catenin stimulation in test [1] (at 10 µM) is 1.9% (inactive); in test [1] (stimulation, at 2 µM), 0.9%.

On to `CC(C)NC[C@@H](O)COc1cccc2ccccc12`, for which the nuclear beta-catenin stimulation in test [1] (at 10 µM) is -0.4% (inactive); in test [1] (stimulation, at 2 µM) it was 1.7%.

For the compound `Cc1nc(-c2ccc(OCC(C)C)c(C#N)c2)sc1C(=O)O`, the nuclear beta-catenin stimulation is 1.3% (inactive) in test [1] (at 10 µM) and 0.4% in test [1] (stimulation, at 2 µM).

For the compound `COc1cc(OC)cc(OC)c1`, the nuclear beta-catenin stimulation in test [1] (at 10 µM) was 1.2% (inactive); in test [1] (stimulation, at 2 µM) it was -0.8%.

On to `Oc1cccc2[nH]ccc12`, for which the nuclear beta-catenin stimulation is 1.5% (inactive) in test [1] (at 10 µM) and -1.2% in test [1] (stimulation, at 2 µM).

With `COc1cc(NS(=O)(=O)c2ccc(N)cc2)nc(OC)n1`, the nuclear beta-catenin stimulation is 0.5% (inactive) in test [1] (at 10 µM) and 0.4% in test [1] (stimulation, at 2 µM).

As to `O=C(O)CSCC(=O)NC1CCSC1=O` (configuration not stated), the nuclear beta-catenin stimulation in test [1] (at 10 µM) is -0.4% (inactive); in test [1] (stimulation, at 2 µM), 1.1%.

With `CC1=C(C)C(=O)C(C(CCCCCC(=O)O)c2ccccc2)=C(C)C1=O` (configuration not stated), the nuclear beta-catenin stimulation in test [1] (at 10 µM) is 0% (inactive); in test [1] (stimulation, at 2 µM), -1%.

In the case of `Cc1ccccc1OCC(O)CO` (configuration not stated), the nuclear beta-catenin stimulation is 0.8% (inactive) in test [1] (at 10 µM) and 2.4% in test [1] (stimulation, at 2 µM).

With `Oc1c(I)cc(I)c2cccnc12`, in test [2], the parasite load remaining is 92.2% (inactive) and 20.2% (inactive); the viability is 77.1% and 92.8%. In addition, the nuclear beta-catenin stimulation in test [1] (at 10 µM) was 0.7% (inactive). For the same compound, the nuclear beta-catenin stimulation in test [1] (stimulation, at 2 µM) turned out to be 1%.

Consider `COc1cc([C@H]2Oc3cc([C@H]4Oc5cc(O)cc(O)c5C(=O)[C@@H]4O)ccc3O[C@@H]2CO)ccc1O`, for which, in test [2], the parasite load remaining was 75.8% (inactive) and the viability amounted to 93%. Further, the nuclear beta-catenin stimulation in test [1] (at 10 µM) is 3.7% (inactive). In addition, the nuclear beta-catenin stimulation in test [1] (stimulation, at 2 µM) amounted to 0.8%.

As to `CCn1cc(C(=O)O)c(=O)c2cc(F)c(N3CCNCC3)nc21`, the parasite load remaining in test [2] was 165% (inactive) and 68.7% (inactive) and 19.5% (inactive). The nuclear beta-catenin stimulation in test [1] (at 10 µM) is -0.6% (inactive); in test [1] (stimulation, at 2 µM), 0.6%.

For `CC1(C)S[C@@H]2[C@H](NC(=O)C(C(=O)O)c3ccccc3)C(=O)N2[C@H]1C(=O)O` (some centres not stated), in test [2], the parasite load remaining was 87.5% (inactive) and 61.7% (inactive); the viability was 75.2% and 98.9%. Also, the nuclear beta-catenin stimulation in test [1] (at 10 µM) was -0.3% (inactive). The nuclear beta-catenin stimulation in test [1] (stimulation, at 2 µM) was -0.3%.

For the compound `O=P(O)(O)C(O)(Cc1cccnc1)P(=O)(O)O`, in test [2], the parasite load remaining is 12.3% (inactive) and 1.41% (inactive); the viability is 96.3% and 95%. The nuclear beta-catenin stimulation in test [1] (at 10 µM) is -1.2% (inactive). Moreover, in test [1] (stimulation, at 2 µM), the nuclear beta-catenin stimulation was -0.8%.

As to `CCOC(=O)c1ccc(N)cc1`, in test [2], the parasite load remaining was 108% (inactive) and 105% (inactive) and 49.4% (inactive); the viability was 103% and 76.4% and 98.1%. The nuclear beta-catenin stimulation in test [1] (at 10 µM) was 0.3% (inactive). The nuclear beta-catenin stimulation in test [1] (stimulation, at 2 µM) amounted to 1.2%.

For `Cn1c(=O)c2c(ncn2CCO)n(C)c1=O`, in test [2], the parasite load remaining was 29.7% (inactive) and 108% (inactive); the viability was 47.6% and 91.1%. Also, the nuclear beta-catenin stimulation in test [1] (at 10 µM) was 2.5% (inactive). Also, in test [1] (stimulation, at 2 µM), the nuclear beta-catenin stimulation came out at 1.4%.

The term viability denotes a read-out of living cells in per cent, often relative to untreated cells.
